In PubChem BioAssay one finds log fold change Tl+ flux data, which are given here for 14 compounds.

A number with no mark means an inactive call. The source made the active and inactive calls.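 How the source made its calls: active means thallium flux through the channel raised or lowered by more than 3 SD from vehicle-only wells, actives on both sides; inactive means the rest.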

What all share (experiment): modulators of BK channel variants, profiling panel, selectivity assay, cell-based, U2OS BacMam, thallium flux, beta subunits (AID 1259406);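 further: initial slope of Thallos dye fluorescence rise after thallium is added; log ratio against the mean of 0.3% DMSO vehicle wells on the same plate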
Assay [1] concerns F380Y/beta2Delta. As to conditions: at 30 µM.
Assay [2] relates to F380Y/beta4. To be noted: at 30 µM.
The target of assay [3] is Calcium-activated potassium channel subunit alpha-1 (Homo sapiens) + Leucine-rich repeat-containing protein 26 (Homo sapiens) (UniProt Q12791+Q2I0M4). As to conditions: F380Y/Slo1WT/gamma1, at 30 µM.
Sequence of Calcium-activated potassium channel subunit alpha-1 (Homo sapiens) + Leucine-rich repeat-containing protein 26 (Homo sapiens) (Q2I0M4 whole entry, looked up, one chain of several): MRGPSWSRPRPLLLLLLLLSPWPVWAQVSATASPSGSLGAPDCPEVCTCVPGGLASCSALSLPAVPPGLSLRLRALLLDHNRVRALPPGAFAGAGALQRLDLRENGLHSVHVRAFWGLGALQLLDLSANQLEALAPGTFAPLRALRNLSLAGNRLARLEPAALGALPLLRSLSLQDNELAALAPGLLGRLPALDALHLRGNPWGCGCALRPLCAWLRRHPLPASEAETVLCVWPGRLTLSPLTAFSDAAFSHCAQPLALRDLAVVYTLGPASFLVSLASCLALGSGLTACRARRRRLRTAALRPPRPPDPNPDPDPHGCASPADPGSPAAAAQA
Assay [4] concerns R275C. As to conditions: at 30 µM.
The test system of assay [5] is R275C/beta1. To be noted: at 30 µM.
In assay [6] the test system is R275C/beta2Delta. To be noted: at 30 µM.
The subject of assay [7] is R275C/beta4. To be noted: at 30 µM.
Assay [8] has as its system R275C/Slo1WT/beta2. As to conditions: at 30 µM.

Turning to `Nc1ccn([C@H]2CC[C@@H](CO)O2)c(=O)n1`, the log fold change Tl+ flux was -0.0145 in assay [1]; 0.0289 in assay [2]; 0.0157 in assay [3]; -0.0969 in assay [4]; -0.00164 in assay [5]; -0.00877 in assay [6]. Moreover, the log fold change Tl+ flux is 0.00428 in assay [7] and 0.0272 in assay [8].

With `CCN(CC)CC1CCCCN1CC(=O)N1c2ccccc2C(=O)Nc2cccnc21` (configuration not stated), the log fold change Tl+ flux in assay [1] was 0.0497; in assay [2], -0.01; in assay [3], 0.0283; in assay [4], -0.0778; in assay [5], 0.0108; in assay [6], 0.0199. Further, the log fold change Tl+ flux in assay [7] is 0.0303; in assay [8], 0.0393.

`C[C@H](NC(CCc1ccccc1)C(=O)O)C(=O)N1CCC[C@H]1C(=O)O` (some centres not stated): the log fold change Tl+ flux in assay [1] was 0.0235; in assay [2] it was 0.0162; in assay [3], -0.0317; in assay [4], -0.0419; in assay [5], 0.0208; in assay [6] it was 0.0297. The log fold change Tl+ flux is 0.0258 in assay [7] and 0.0874 (active) in assay [8].

Consider `Nc1[nH]c(=O)ncc1F`, for which the log fold change Tl+ flux was 0.0238 in assay [1]; 0.00948 in assay [2]; 0.00877 in assay [3]; 0.0013 in assay [4]; -0.0522 in assay [5]; 0.00516 in assay [6]. Further, the log fold change Tl+ flux in assay [7] is -0.00411; in assay [8] it was -0.0674.

Take `Nc1nc2c(ncn2COC(CO)CO)c(=O)[nH]1`: the log fold change Tl+ flux was 0.0461 in assay [1]; 0.0377 in assay [2]; -0.00437 in assay [3]; 0.0708 in assay [4]; -0.0192 in assay [5]; 0.0472 in assay [6]. The values for the log fold change Tl+ flux in assay [7] and in assay [8] were -0.0224 and -0.00303, respectively.

Take `Cc1cccc(C)c1OCC(C)N` (configuration not stated): the log fold change Tl+ flux in assay [1] was 0.00522; in assay [2], 0.033; in assay [3], 0.0106; in assay [4], 0.0441; in assay [5], 0.0258; in assay [6] it was 0.00537. The log fold change Tl+ flux in assay [7] was 0.0107; in assay [8], 0.0729.

For the compound `Nc1nc(F)nc2c1ncn2[C@@H]1O[C@H](CO)[C@@H](O)[C@@H]1O`, the log fold change Tl+ flux in assay [1] is 0.0109; in assay [2], -0.0895; in assay [3] it was -0.000905; in assay [4], -0.0205; in assay [5], -0.0181; in assay [6], -0.00769. The log fold change Tl+ flux is -0.0294 in assay [7] and -0.0303 in assay [8].

For the compound `CC(c1cc2ccccc2s1)N(O)C(N)=O` (configuration not stated), the log fold change Tl+ flux in assay [1] was 0.0219; in assay [2], 0.0185; in assay [3] it was 0.0287; in assay [4] it was 0.00217; in assay [5], 0.0284; in assay [6] it was 0.0541. Also, the log fold change Tl+ flux in assay [7] was -0.0188; in assay [8], 0.0381.

As for `COc1cc(C)c(Cc2cnc(N)nc2N)cc1OC`, the log fold change Tl+ flux in assay [1] is 0.0137; in assay [2], 0.0281; in assay [3] it was 0.0784; in assay [4] it was -0.0521; in assay [5] it was 0.0546; in assay [6] it was 0.0143. The log fold change Tl+ flux in assay [7] is 0.00157; in assay [8] it was 0.0258.

As to `CCc1c(C)[nH]c2c1C(=O)C(CN1CCOCC1)CC2` (configuration not stated), the log fold change Tl+ flux is 0.0445 in assay [1]; -0.00138 in assay [2]; -0.0511 in assay [3]; 0.0162 in assay [4]; -0.0312 in assay [5]; 0.0494 in assay [6]. Besides, the log fold change Tl+ flux was -0.0175 in assay [7] and 0.00393 in assay [8].

Regarding `O=C1N(c2ccccc2)c2ccccc2C1(Cc1ccncc1)Cc1ccncc1`, the log fold change Tl+ flux was -0.0915 in assay [1]; -0.0921 in assay [2]; -0.0557 in assay [3]; -0.00568 in assay [4]; 0.0135 in assay [5]; 0.00649 in assay [6]. The results for the log fold change Tl+ flux in assay [7] and in assay [8] were -0.0197 and -0.0252, respectively.

For `C[C@@H]1CN(CCCn2c3ccccc3c3ccccc32)C[C@H](C)N1`, the log fold change Tl+ flux in assay [1] was 0.138 (active); in assay [2], 0.64 (active); in assay [3], 0.0245; in assay [4], 0.377 (active); in assay [5], 0.219 (active); in assay [6], 0.146 (active). Also, the log fold change Tl+ flux in assay [7] was 0.312 (active); in assay [8] it was 0.00517.

Consider `NC1CCN(c2nc3c(cc2F)c(=O)c(C(=O)O)cn3-c2ccc(F)cc2F)C1` (configuration not stated), for which the log fold change Tl+ flux in assay [1] is -0.101; in assay [2], 0.00828; in assay [3], 0.0186; in assay [4], -0.0155; in assay [5], -0.00647; in assay [6] it was -0.0395. The log fold change Tl+ flux was -0.0109 in assay [7] and 0.0163 in assay [8].

Take `COC(=O)C1=C(C)NC(C)=C(C(=O)O[C@@H]2CCCN(Cc3ccccc3)C2)[C@@H]1c1cccc([N+](=O)[O-])c1`: the log fold change Tl+ flux is -0.042 in assay [1]; -0.0532 in assay [2]; -0.0108 in assay [3]; -0.0526 in assay [4]; 0.192 (active) in assay [5]; 0.191 (active) in assay [6]. Further, the log fold change Tl+ flux was -0.0168 in assay [7] and -0.0109 in assay [8].
